Test results: PubChem BioAssay (NCATS)
Records with an inconclusive call do not appear. Entries that show only a call come without a potency. Activity calls are given as the source filed them. Unless noted, the call rests on the fitted dose curve.

Tests used:
[1] = molecular target: Peroxisome proliferator-activated receptor delta (Homo sapiens) (UniProt Q03181); assay: qHTS assay for small molecule agonists of peroxisome proliferator-activated receptor delta signaling (AID 588534)
Method in brief: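 Cell-based beta-lactamase reporter assay run in agonist mode: cells seeded and incubated 5 hrs at 37 C, compounds added and incubated 18 hrs at 37 C. CCF4 dye fluorescence read after 2 hrs at RT; EC50 and efficacy from Hill fits.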

[2] = qHTS for Inhibitors of the Functional Ribonucleoprotein Complex (vRNP) of Lassa (LASV) Arenavirus: LASV Primary Screen - GLuc reporter signal (AID 1347082; calls by dose curve; tested in HEK293 reporter line; further: nearly all actives have a fitted effect of over 60% in size)
[3] = qHTS for Inhibitors of the Functional Ribonucleoprotein Complex (vRNP) of Lassa (LASV) Arenavirus: Viability assay - alamar blue signal for LASV Primary Screen (AID 1347083; calls by dose curve; tested in HEK293 reporter line; further: nearly all actives have a fitted effect of over 80% in size)
[4] = qHTS for Inhibitors of the Functional Ribonucleoprotein Complex (vRNP) of Lymphocytic Choriomeningitis Arenaviruses (LCMV): Viability assay - alamar blue signal for LCMV Primary Screen (AID 1347085; calls by dose curve; tested in HEK293 reporter line; further: nearly all actives have a fitted effect of over 80% in size)
[5] = molecular target: Nucleoprotein (Lymphocytic choriomeningitis virus (strain Armstrong)) (UniProt P09992); assay: qHTS for Inhibitors of the Functional Ribonucleoprotein Complex (vRNP) of Lymphocytic Choriomeningitis Arenaviruses (LCMV): LCMV Primary Screen - GLuc reporter signal (AID 1347086); further: nearly all actives have a fitted effect of over 70% in size
Nucleoprotein (Lymphocytic choriomeningitis virus (strain Armstrong)), sequence (P09992 whole entry, looked up): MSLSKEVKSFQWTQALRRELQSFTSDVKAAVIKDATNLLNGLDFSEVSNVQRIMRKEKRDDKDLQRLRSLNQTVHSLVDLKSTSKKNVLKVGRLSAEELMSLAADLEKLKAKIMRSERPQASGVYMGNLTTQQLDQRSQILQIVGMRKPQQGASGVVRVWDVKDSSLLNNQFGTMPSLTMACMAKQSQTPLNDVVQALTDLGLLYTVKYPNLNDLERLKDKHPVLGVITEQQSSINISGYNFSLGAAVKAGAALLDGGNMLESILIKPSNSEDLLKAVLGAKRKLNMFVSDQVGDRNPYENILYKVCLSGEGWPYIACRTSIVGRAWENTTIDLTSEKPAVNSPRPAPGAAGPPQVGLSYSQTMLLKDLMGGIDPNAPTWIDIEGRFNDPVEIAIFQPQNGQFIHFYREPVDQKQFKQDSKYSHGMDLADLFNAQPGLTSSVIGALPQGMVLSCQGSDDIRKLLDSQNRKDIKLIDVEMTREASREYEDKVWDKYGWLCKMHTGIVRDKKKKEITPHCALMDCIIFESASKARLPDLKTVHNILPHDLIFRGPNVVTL

[6] = molecular target: Bile acid receptor (Homo sapiens) (UniProt Q96RI1); assay: qHTS assay for small molecule agonists of farnesoid X receptor signaling (AID 588527); conditions: HEK293T FXR-UAS-bla, beta-lactamase ratio, 16 h; activation: stronger effect = higher value
Bile acid receptor (Homo sapiens), sequence (Q96RI1 whole entry, looked up): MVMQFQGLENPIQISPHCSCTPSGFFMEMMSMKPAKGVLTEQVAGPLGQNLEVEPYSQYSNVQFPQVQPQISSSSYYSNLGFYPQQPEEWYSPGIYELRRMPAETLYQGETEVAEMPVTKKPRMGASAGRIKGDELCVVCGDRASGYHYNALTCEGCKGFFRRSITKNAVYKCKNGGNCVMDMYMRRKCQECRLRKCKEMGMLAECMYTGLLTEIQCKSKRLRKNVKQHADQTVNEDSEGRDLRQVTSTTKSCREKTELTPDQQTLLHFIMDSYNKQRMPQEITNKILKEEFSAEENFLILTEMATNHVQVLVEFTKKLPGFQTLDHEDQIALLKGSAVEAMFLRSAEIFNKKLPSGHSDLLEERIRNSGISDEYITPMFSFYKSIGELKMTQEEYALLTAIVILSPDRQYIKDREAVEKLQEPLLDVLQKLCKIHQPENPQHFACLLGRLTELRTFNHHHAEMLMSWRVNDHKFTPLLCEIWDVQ
Method in brief: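 FXR-UAS-bla HEK293T cells (10% dialyzed FBS) preincubated 5-7 h at 37 C, then compounds at up to 92 uM for 16 h at 37 C. CCF4 beta-lactamase read-out after 2 h RT. Normalized to chenodeoxycholic acid (100 uM) and DMSO; Hill fit gave EC50 and efficacy.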

[7] = qHTS profiling of the MIPE4 collection as inhibitors of Plasmodium falciparum (3D7) proliferation (AID 743344; call rule not given here); conditions: P. falciparum 3D7 in erythrocytes, SYBR Green DNA fluorescence, 72 h; at 28.5 µM (top of the series) unless noted
Method in brief: (§1)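 Erythrocytes infected with P. falciparum (0.3% parasitemia, 2.5% hematocrit) incubated with compounds 72 h at 37 C, 5% CO2. Lysis with saponin/Triton buffer containing SYBR Green I, overnight at room temperature in the dark; DNA fluorescence (485/535 nm) normalised to 0.29 uM artemisinin and DMSO.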

[8] = qHTS profiling of the MIPE4 collection as inhibitors of Plasmodium falciparum (DD2) proliferation (AID 743345; call rule not given here); conditions: P. falciparum Dd2 in erythrocytes, SYBR Green DNA, 72 h; at 28.5 µM (top of the series) unless noted
Method in brief: as §1

[9] = qHTS profiling of the MIPE4 collection as inhibitors of Plasmodium falciparum (DD2) proliferation (Rep 2) (AID 743346; call rule not given here); conditions: P. falciparum Dd2 in erythrocytes, SYBR Green DNA, 72 h; at 28.5 µM (top of the series) unless noted
Method in brief: as §1

[10] = qHTS profiling of the MIPE4 collection as inhibitors of Plasmodium falciparum (HB3) proliferation (AID 743347; call rule not given here); conditions: P. falciparum HB3 in erythrocytes, SYBR Green DNA, 72 h; at 28.5 µM (top of the series) unless noted
Method in brief: as §1

Peroxisome proliferator-activated receptor delta (Homo sapiens), sequence (Q03181 whole entry, looked up): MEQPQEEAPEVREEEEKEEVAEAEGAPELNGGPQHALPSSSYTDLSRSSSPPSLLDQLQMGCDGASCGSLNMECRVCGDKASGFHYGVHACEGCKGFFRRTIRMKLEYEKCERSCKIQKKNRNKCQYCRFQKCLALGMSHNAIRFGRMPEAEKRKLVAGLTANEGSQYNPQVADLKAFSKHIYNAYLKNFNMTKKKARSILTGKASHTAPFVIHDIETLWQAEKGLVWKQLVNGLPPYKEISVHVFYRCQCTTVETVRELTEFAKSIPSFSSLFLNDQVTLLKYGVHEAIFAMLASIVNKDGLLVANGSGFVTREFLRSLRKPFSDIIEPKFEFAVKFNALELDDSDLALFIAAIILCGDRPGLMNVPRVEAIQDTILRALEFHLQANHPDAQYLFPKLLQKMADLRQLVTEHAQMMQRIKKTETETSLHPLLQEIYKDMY

Structure (SMILES)	Potency [1]	Potency [2]	Potency [3]	Potency [4]	Potency [5]	activation [6]	parasite growth, % of DMSO control [7]	parasite growth remaining, % of DMSO control (lower = more inhibition) [8]	parasite growth, % of control (lower = inhibition) [9]	growth, % of control [10]
CC(=O)OCCC(C)C	inactive	inactive	inactive	inactive	inactive					
CCCCCCCCCC(C)=O	inactive	inactive	inactive	inactive	inactive					
COC(=O)CCC(=O)OC	inactive	inactive	inactive	inactive	inactive	2.67% (inactive)				
C[C@H](CCC(=O)O)[C@H]1CC[C@H]2[C@@H]3[C@H](O)C[C@@H]4C[C@H](O)CC[C@]4(C)[C@@H]3CC[C@]12C		inactive	inactive	inactive	inactive		59.3%	92.9%	67.3%	81.3%
CCC(CC)[C@H](NC(C)=O)[C@@H]1[C@H](O)[C@@H](C(=O)O)C[C@@H]1N=C(N)N		inactive	inactive	inactive	inactive		81.5%	98.5%	112%	
C[C@H]1[C@H](NC(=O)C(=NOC(C)(C)C(=O)O)c2csc(N)n2)C(=O)N1S(=O)(=O)O		inactive	inactive	inactive	inactive		97.7%	91.7%	91.7%	
CC/C=C\CCOC(=O)c1ccccc1O	inactive	inactive	inactive	inactive	inactive					
COC(=O)c1ccc(C)cc1	inactive	inactive	inactive	inactive	inactive	-0.0429% (inactive)				
CC(=O)OC/C=C(\C)CCC=C(C)C	inactive	inactive	inactive	inactive	inactive					
CNC1[C@H](O)C(O[C@@H]2C(O)C(O[C@H]3O[C@H]([C@@H](C)NC)CC[C@H]3N)[C@@H](N)C[C@H]2N)OC[C@]1(C)O (some centres not stated)		inactive	inactive	inactive	inactive		93.1%	103%	111%	
CC(C)Nc1nc(N)nc(Cl)n1	inactive	inactive	inactive	inactive	inactive					
C=C1C[C@@]2(O)O[C@@]3(C[C@H]2C(C)C)[C@H](C)CC[C@H]13		inactive	inactive	inactive	inactive		70.7%	75.7%	48.2%	68.4%
COc1cc(CNC(=O)CCCCC=CC(C)C)ccc1O		inactive	inactive	inactive	inactive		92.4%	103%	129%	105%
C=CCCCCCCCCC=O	inactive	inactive	inactive	inactive	inactive					
COc1ccc(OC)cc1	inactive	inactive	inactive	inactive	inactive					
C=CCCCCCCCCCCCC	inactive	inactive	inactive	inactive	inactive					
